Laboratory results as given in PubChem BioAssay AID1224856 (National Center for Advancing Translational Sciences (NCATS), 2016).
Results filed as inconclusive are left out. Entries that show only a call come without a potency. Calls of active or inactive are those of the source. Calls follow the shape of the dose curve; as a rule, active = well fitted curve in the direction sought with a large enough effect; inconclusive = small, poorly fitted or top-dose-only effect, or another doubt; inactive = no such curve, though single readings can be large or run the other way.

test: Cell viability assay for measurement of the protective activity of small molecules against cell death caused by Zika virus infection in human astrocytes; conditions: human astrocytes ZIKV-induced death, ATP luminescence, 72 h; series mostly up to 46.1 µM
Excerpt: National Center for Advancing Translational Sciences [NCATS] Johns Hopkins University School of Medicine Florida State University Assay Overview: Zika virus infection causes cell death in certain cell types including human neural progenitor cells (hNPCs), astrocytes, and astrocytoma cell line (SNB-19). This cell viability assay measures the ATP content (level) in human astrocytes using a luminescence readout that is proportional to viable cell numbers. Decrease in the luminescence signal after Zika virus infection indicates the cell death caused by Zika virus. Small molecule inhibitors […] the decreased luminescence signal after Zika virus infection, indicating the protective effect of that small molecule on the cell death caused by Zika virus infection. This observed protective effect of small molecules against Zika virus induced cell death may result from inhibition of virus replication or cellular response to the virus infection.
Assay Protocol Summary: The medium for astrocytes contains AM basal medium (ScienCell, Cat.# 1801), AGS (ScienCell, Cat.# 1801), 10% FBS, and 1% Pen/Strep. The ATP content assay kit (PerkinElmer, Cat.# 6016731) was used to determine cell viability. The reagent was reconstituted and prepared as described by the manufacturer. Cells were seeded in 384- or 1536-well assay plates and cultured at 37 C with 5% CO2 for 16 to 20 hours. The typical cell seeding density in the 1536-well plate assay is 350 cells/well in 3 ul medium for astrocytes in the tissue cultured treated/PDL coated plates. Compounds were added to cells and incubated for one hour before addition of ZIKV solution to cells (2 FFU/cell). After incubation at 37 C with 5% CO2 for 72 hours, the reagent mixture of the ATP content assay kit was added to each well, followed by incubation at room temperature for 10 minutes. The luminescence intensity of the assay plates was measured using a ViewLux plate reader (PerkinElmer). […] The percentage inhibitions of the decreased cell viability by small molecule inhibitors were then calculated.

Structure (SMILES)	Potency
O=C(C=CC=Cc1ccc2c(c1)OCO2)N1CCCCC1	inactive
CN(C)c1ccc(/C=C2\C(=O)Nc3ccccc32)cc1	inactive
O=S(=O)(O)CCSSCCS(=O)(=O)O	inactive
Cc1ccc(O)c(N=Nc2ccccc2)n1	inactive
[O-][n+]1ccccc1SSc1cccc[n+]1[O-]	inactive
Cc1ccc(C(=O)c2ccc(CC(=O)O)n2C)cc1	inactive
O=S(=O)(CC1CS1)c1ccc(Oc2ccccc2)cc1 (stereo not given)	inactive
CC(=O)OC(C)OC(=O)C(C)c1ccc(-c2ccccc2)c(F)c1 (stereo not given)	inactive
O=C1c2ccccc2C(=O)c2c1ccc(O)c2O	inactive
Oc1ccc([C@H]2CNCc3c2ccc(O)c3O)cc1O	inactive
Nc1c(S(=O)(=O)O)cc(Nc2ccc(Nc3nc(Cl)nc(Nc4ccc(S(=O)(=O)O)cc4)n3)c(S(=O)(=O)O)c2)c2c1C(=O)c1ccccc1C2=O	inactive
CC1=C(CO)C(=O)O[C@@H]([C@@H](C)[C@H]2CC[C@H]3[C@@H]4C[C@H]5O[C@]56[C@@H](O)C=CC(=O)[C@]6(C)[C@@H]4CC[C@]23C)C1	inactive
O=C1C=CC[C@@H]2[C@H]3CCCN4CCC[C@@H](CN12)[C@@H]34	inactive
O[C@@H](COc1cccc2ncccc12)CN1CCN(C2c3ccccc3[C@@H]3[C@H](c4ccccc42)C3(F)F)CC1 (stereo not given in full)	inactive
CS(=O)(=O)c1ccc(-c2cn3ccccc3n2)cc1	inactive
O=c1c(-c2ccc(O)cc2)coc2cc(OC3O[C@H](CO)[C@H](O)[C@H](O)[C@H]3O)cc(O)c12 (stereo not given in full)	inactive
Cc1c(N)c(=O)n(-c2ccccc2)n1C	inactive
O=C(O)Cc1ccc(-c2ccccc2)cc1	inactive
CC(O)CN1CCN(CC(=O)[O-])CCN(CC(=O)[O-])CCN(CC(=O)[O-])CC1.[Gd+3] (stereo not given)	inactive
O=C(c1ccccc1)c1ccc2n1CCC2C(=O)O (stereo not given)	inactive

Structure (SMILES)	Potency
CCN(CC)c1ccc(C(=C2C=CC(=[N+](CC)CC)C=C2)c2cc(S(=O)(=O)O)ccc2S(=O)(=O)[O-])cc1	inactive
COc1ccc(/C=C/C(=O)Nc2ccccc2C(=O)O)cc1OC	inactive
O=C(O)c1ccccc1Nc1cccc(C(F)(F)F)c1	inactive
COP(=S)(OC)SCN1C(=O)c2ccccc2C1=O	inactive
O=C1c2ccccc2-[n+]2ccc3c([nH]c4ccccc43)c21	inactive
CC(C)(C)OC(=O)CN(Cc1ccc(Cl)cc1)Cc1ccc([N+](=O)[O-])s1	inactive
CCCC(=O)OC[C@@H](OC(=O)CCC)[C@@H](OC(=O)CCC)[C@H](Cn1c2nc(=O)[nH]c(=O)c-2nc2cc(C)c(C)cc21)OC(=O)CCC	inactive
Nc1nc2ccc([N+](=O)[O-])cc2s1	inactive
O=c1cc(-c2ccccc2)oc2cc(O)c(O)c(O)c12	inactive
COC1(CS(=O)c2ccccc2)CCN(CCc2c[nH]c3ccc(F)cc23)CC1 (stereo not given)	inactive
O=C(/C=C/c1ccc(O)cc1)c1ccc(O)cc1O	inactive
CC(O)=C(C#N)C(=O)Nc1ccc(C(F)(F)F)cc1	inactive
O=C1C(Cl)=C(NCCN2CCOCC2)C(=O)c2ncccc21	inactive
CCCS(=O)c1ccc2nc(NC(=O)OC)[nH]c2c1 (stereo not given)	inactive
CCCCCCCC/C=C/C(=O)O	inactive
Cc1ccc(O)c(-n2nc3ccccc3n2)c1	inactive
COc1ccc(-c2cc(=O)c3c(O)cc(O)cc3o2)cc1O	inactive
CC(C)Oc1ccc2c(=O)c(-c3ccccc3)coc2c1	inactive
COc1ccc(NC(=O)/C=C/c2ccc(Cl)cc2)cc1	inactive
c1ccc(CCNc2nc(-c3ccccc3)cs2)cc1	inactive
